# Where “and” joins values, the source holds several entries; their conditions need not be identical. Equal entries are not always repeated. Calls of active or inactive are those of the source.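 Rule for the calls, unless noted: active = thallium flux through the channel raised or lowered by more than 3 SD from vehicle-only wells, actives on both sides; inactive = the rest.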
# Key:
# [1] = stimulators of nuclear beta-catenin in C2C12, primary screen, imaging, WNT3A-conditioned medium, mouse C2C12, NPC library (AID 1117326; in the data active = nuclear beta-catenin stimulation mostly above about 4.2%, no sharp cut-off; inactive = mostly below about 10%); conditions: stronger effect = higher value
# [2] = stimulators of insulin release from INS-1E, primary screen, cell-based, 5 mM glucose, NPC library (AID 1117329;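 active = compound raises insulin release from rat beta cells at 5 mM glucose, no numeric limit stated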); conditions: rat INS-1E insulin secretion, at 10 µM, stronger effect = higher value
# [3] = growth inhibition of GSK3B-pretreated HCT116 cells – cell-based, CellTiter-Glo, 0.2 to 20 µM (AID 1117336;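 active = compounds lowering colon cancer cell viability after pretreatment blocking the GSK3B kinase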); conditions: HCT116 viability after GSK3B inhibitor, at 20 µM, stronger effect = higher value
# [4] = inhibition of endothelial tube formation, primary screen, imaging, VEGF stimulated, CD31 staining, tube area, NPC library (AID 1117340;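 active = compound that reduces growth-factor-driven endothelial tube area in a mixed cell culture, no cutoff stated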); conditions: VEGF-stimulated ADSC/ECFC co-culture, at 10 µM, stronger effect = higher value
# [5] = glucagon-like peptide 1 release enhancers, primary assay, NCI-H716 cell line, NPC library (AID 1117341;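 active = compound raises GLP1 secretion from the human gut endocrine cells, with no numeric limit stated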); conditions: NCI-H716 cells, at 10 µM, stronger effect = higher value
# [6] = HCT116 colon cancer cell growth inhibition, primary screen, CellTiter-Glo luminescence, NPC library (AID 1117342;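 active = compounds that lower survival of HCT116 colon cancer cells in the luminescence readout, no numeric limit stated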); conditions: at 20 µM (top of the series)
# [7] = CellTiter-Glo luminescent readout of SW480 viability loss, NPC library primary (AID 1117343;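 active = compounds that lower viability of the colon cancer cells in the luminescence readout, with no numeric limit stated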); conditions: CellTiter-Glo luminescence; at 20 µM (top of the series)
# [8] = decreased DLD-1 cellular survival, CellTiter-Glo luminescent readout, NPC compound collection, primary HTS (AID 1117346;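 active = compounds that lower survival of DLD-1 colon cancer cells in the luminescence readout, no cutoff given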); conditions: DLD-1 viability, CellTiter-Glo luminescence; at 20 µM (top of the series)
# [9] = molecular target: 6-phosphogluconate dehydrogenase, decarboxylating (Homo sapiens) (UniProt P52209); test: 6PGD enzyme inhibitors, primary screen, biochemical, human, recombinant enzyme, NADPH absorbance (AID 1159550;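 active = at least 20% inhibition of 6-phosphogluconate dehydrogenase activity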); conditions: recombinant 6PGD, NADPH absorbance 341 nm; at 10 µM; stronger effect = higher value
# [10] = modulation of C. elegans fzo-1 (AID 1259413; call rule not given here;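 note: fzo-1 mutant C. elegans worms in liquid wells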); conditions: C. elegans fzo-1 modulator screen, mean read-out; stronger effect = higher value
# [11] = differential killing of epithelial or mesenchymal cells, primary screen, imaging, PC-3E GFP, TEM4-18 mCherry, co-culture (AID 1345086;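 active = compounds killing one labelled cell type while sparing the other, by normalised counts and ratio limits, not self-fluorescent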;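 for all read-outs here: cells exposed to compound for 72 h before imaging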;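 for red/green cell ratio (normalised): normalised mesenchymal count divided by normalised epithelial count so high means epithelial killing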); conditions: imaging cell counts, at 1 µM; for red/green cell ratio (normalised): actives lie on both sides, counts scaled to control wells, 1 = unselective
# [12] = survival rescue of mitochondrial mutant cells in low glucose, primary screen, MELAS cybrids, Rieske KO mouse fibroblasts, CellTiter-Glo (AID 1508586;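 active = mean z-score across replicates of 1.96 or higher in either the MELAS or the Rieske mutant cell line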;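 note: z relative to plate mean and SD of compound and empty wells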)
# [13] = molecular target: NAD(+) hydrolase SARM1 (Homo sapiens) (UniProt Q6SZW1); test: SARM1 TIR NADase inhibitors, cell lysate, NAD-Glo luminescence (AID 1508614;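 active = compound whose remaining NAD level is above about 45 nM, limit read from the data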;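 note: higher remaining NAD means stronger inhibition of SARM1 NADase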); conditions: SAM-TIR HEK293T lysate NADase, at 1 µM, stronger effect = higher value
# [14] = molecular target: Mitogen-activated protein kinase 7 (Homo sapiens) (UniProt Q13164); test: ERK5 transactivation activators in reporter cells, primary screen, cell-based, HTS (AID 1508626;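 active = luciferase signal above three times the same-plate solvent-only control wells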;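 note: luciferase driven by Gal4-ERK5 fusion binding five Gal4 sites before minimal TATA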); conditions: HeLa Gal4-ERK5 transactivation, 18 h, at 5 µM, stronger effect = higher value
# F380Y = test: modulators of BK channel variants, profiling panel, selectivity assay, cell-based, U2OS BacMam, thallium flux, beta subunits (AID 1259406); conditions: at 30 µM;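 note: initial slope of Thallos dye fluorescence rise after thallium is added; log ratio against the mean of 0.3% DMSO vehicle wells on the same plate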
# F380Y/beta1 = test: as above; conditions: at 30 µM
# F380Y/beta2Delta = test: as above; conditions: at 30 µM
# [15] = measured here: epithelial PC-3E GFP cell survival
# [16] = measured here: mesenchymal TEM4-18 mCherry cell survival
# [17] = MELAS cybrid survival, CellTiter-Glo 48 h, stronger effect = higher value
# [18] = Rieske KO mouse fibroblast survival, CellTiter-Glo 72 h
# Sequence of 6-phosphogluconate dehydrogenase, decarboxylating (Homo sapiens) (P52209 whole entry, looked up): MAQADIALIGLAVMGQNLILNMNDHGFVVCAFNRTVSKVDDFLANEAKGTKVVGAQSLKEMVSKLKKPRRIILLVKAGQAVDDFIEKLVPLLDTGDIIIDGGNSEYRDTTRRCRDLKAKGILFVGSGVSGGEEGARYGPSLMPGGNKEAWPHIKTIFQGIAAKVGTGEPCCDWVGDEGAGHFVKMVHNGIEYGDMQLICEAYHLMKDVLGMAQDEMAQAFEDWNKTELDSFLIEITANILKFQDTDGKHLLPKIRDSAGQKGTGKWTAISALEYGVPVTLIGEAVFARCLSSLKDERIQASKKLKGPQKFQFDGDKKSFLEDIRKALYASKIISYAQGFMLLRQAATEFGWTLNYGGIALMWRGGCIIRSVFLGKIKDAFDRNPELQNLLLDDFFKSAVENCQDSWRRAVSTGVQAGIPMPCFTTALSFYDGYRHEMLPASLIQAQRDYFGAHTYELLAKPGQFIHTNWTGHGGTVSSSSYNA
# Sequence of NAD(+) hydrolase SARM1 (Homo sapiens) (Q6SZW1 whole entry, looked up, the tested form may be a part): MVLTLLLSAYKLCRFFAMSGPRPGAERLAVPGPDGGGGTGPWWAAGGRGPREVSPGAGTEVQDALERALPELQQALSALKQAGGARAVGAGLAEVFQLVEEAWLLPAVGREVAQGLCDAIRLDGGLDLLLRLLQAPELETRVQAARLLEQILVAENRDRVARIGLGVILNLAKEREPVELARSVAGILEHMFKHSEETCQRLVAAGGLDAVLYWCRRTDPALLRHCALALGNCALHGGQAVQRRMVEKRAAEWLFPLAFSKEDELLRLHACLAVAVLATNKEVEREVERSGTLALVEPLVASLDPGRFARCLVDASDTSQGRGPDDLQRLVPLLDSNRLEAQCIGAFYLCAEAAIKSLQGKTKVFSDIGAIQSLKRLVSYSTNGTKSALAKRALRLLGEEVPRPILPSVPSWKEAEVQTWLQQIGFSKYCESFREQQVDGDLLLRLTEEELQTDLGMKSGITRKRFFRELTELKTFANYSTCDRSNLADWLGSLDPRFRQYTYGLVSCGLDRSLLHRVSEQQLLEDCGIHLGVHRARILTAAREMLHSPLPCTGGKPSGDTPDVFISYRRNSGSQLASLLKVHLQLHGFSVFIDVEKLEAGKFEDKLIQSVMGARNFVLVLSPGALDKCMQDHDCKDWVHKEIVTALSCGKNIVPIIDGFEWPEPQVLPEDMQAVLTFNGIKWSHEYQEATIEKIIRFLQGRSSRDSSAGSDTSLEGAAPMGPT
# Sequence of Mitogen-activated protein kinase 7 (Homo sapiens) (Q13164 whole entry, looked up, the tested form may be a part): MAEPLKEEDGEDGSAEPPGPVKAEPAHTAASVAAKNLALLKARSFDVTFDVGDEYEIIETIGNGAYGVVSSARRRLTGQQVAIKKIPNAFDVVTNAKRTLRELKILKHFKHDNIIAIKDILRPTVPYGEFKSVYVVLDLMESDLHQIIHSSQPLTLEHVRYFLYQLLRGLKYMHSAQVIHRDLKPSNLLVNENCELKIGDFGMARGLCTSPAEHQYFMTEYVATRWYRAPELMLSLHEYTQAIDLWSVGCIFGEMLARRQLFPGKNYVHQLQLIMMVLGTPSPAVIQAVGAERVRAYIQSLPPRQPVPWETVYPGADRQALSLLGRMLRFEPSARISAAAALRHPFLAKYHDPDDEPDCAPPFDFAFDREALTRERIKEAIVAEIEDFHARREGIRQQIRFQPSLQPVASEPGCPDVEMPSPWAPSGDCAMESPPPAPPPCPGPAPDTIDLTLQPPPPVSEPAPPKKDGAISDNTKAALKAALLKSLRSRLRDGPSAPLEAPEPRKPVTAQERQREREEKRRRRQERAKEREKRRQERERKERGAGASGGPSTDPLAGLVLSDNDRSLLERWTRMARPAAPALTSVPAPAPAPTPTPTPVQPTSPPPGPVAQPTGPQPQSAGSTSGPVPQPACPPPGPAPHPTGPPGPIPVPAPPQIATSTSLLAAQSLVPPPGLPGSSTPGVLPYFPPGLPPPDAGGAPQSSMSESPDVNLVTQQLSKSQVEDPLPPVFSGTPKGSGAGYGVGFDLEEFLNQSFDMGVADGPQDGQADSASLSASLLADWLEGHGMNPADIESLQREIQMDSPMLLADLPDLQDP
compound,measurement,setting,value
COc1ccc(Cl)cc1C(=O)NCCc1ccc(S(=O)(=O)NC(=O)NC2CCCCC2)cc1,nuclear beta-catenin stimulation,[1]; at 10 µM,-0.8% (inactive)
same,nuclear beta-catenin stimulation,"[1]; stimulation, at 2 µM",-0.5%
same,insulin secretion stimulation,[2],28.1% (active)
same,viability decrease,[3],17.8% (inactive)
same,tube area decrease,[4],12% (inactive)
same,GLP1 secretion stimulation,[5],4.4% (inactive)
same,inhibition of viability,[6],20% (inactive)
same,viability decrease (inhibition),[7],72.3% (active)
same,viability decrease (inhibition),[8],14.1% (inactive)
same,inhibition,[9],12.3% (inactive)
same,mean signal,[10],242 (inactive)
same,red/green cell ratio (normalised),[11],1.5 (inactive)
same,normalised cell number,[11]; [15],0.7
same,normalised cell number,[11]; [16],1.05
same,z-score,[12]; [17],0.114 (inactive) and -0.333 (inactive) and 0.459 (inactive)
same,z-score,[12]; [18],0.113 and 0.377 and -0.0891
same,remaining NAD,[13],10 nM (inactive)
same,luciferase signal,[14],52 AU (inactive)
same,log fold change Tl+ flux,F380Y,0.0726 (inactive)
same,log fold change Tl+ flux,F380Y/beta1,0.119 (active)
same,log fold change Tl+ flux,F380Y/beta2Delta,0.0268 (inactive)
CC(C)Cc1ccc(C(C)C(=O)O)cc1 (configuration not stated),nuclear beta-catenin stimulation,[1]; at 10 µM,0.3% (inactive)
same,nuclear beta-catenin stimulation,"[1]; stimulation, at 2 µM",1.7%
same,insulin secretion stimulation,[2],-2.6% (inactive)
same,viability decrease,[3],-2.1% (inactive)
same,tube area decrease,[4],0.9% (inactive)
same,GLP1 secretion stimulation,[5],0.1% (inactive)
same,inhibition of viability,[6],-7.8% (inactive)
same,viability decrease (inhibition),[7],21.6% (inactive)
same,viability decrease (inhibition),[8],16.6% (inactive)
same,inhibition,[9],-4.32% (inactive)
same,mean signal,[10],242 (inactive)
same,red/green cell ratio (normalised),[11],1 (inactive)
same,normalised cell number,[11]; [15],1.11
same,normalised cell number,[11]; [16],1.11
same,z-score,[12]; [17],0.0693 (inactive) and -0.542 (inactive)
same,z-score,[12]; [18],-0.22 and -1.3
same,remaining NAD,[13],10 nM (inactive)
same,luciferase signal,[14],24 AU (inactive)
same,log fold change Tl+ flux,F380Y,0.0419 (inactive)
same,log fold change Tl+ flux,F380Y/beta1,-0.0217 (inactive)
same,log fold change Tl+ flux,F380Y/beta2Delta,0.0321 (inactive)
CCOC(=O)C1=C(C)NC(C)=C(C(=O)OC)C1c1cccc([N+](=O)[O-])c1 (configuration not stated),nuclear beta-catenin stimulation,[1]; at 10 µM,-0.1% (inactive)
same,nuclear beta-catenin stimulation,"[1]; stimulation, at 2 µM",1.2%
same,insulin secretion stimulation,[2],2.2% (inactive)
same,viability decrease,[3],58.2% (active)
same,tube area decrease,[4],23.7% (inactive)
same,GLP1 secretion stimulation,[5],-0.6% (inactive)
same,inhibition of viability,[6],75.7% (active)
same,viability decrease (inhibition),[7],52.4% (active)
same,viability decrease (inhibition),[8],40.9% (inactive)
same,inhibition,[9],2.14% (inactive)
same,mean signal,[10],230 (inactive)
same,red/green cell ratio (normalised),[11],1.19 (inactive)
same,normalised cell number,[11]; [15],1.11
same,normalised cell number,[11]; [16],1.31
same,z-score,[12]; [17],-0.48 (inactive) and 1.38 (inactive) and -0.0841 (inactive)
same,z-score,[12]; [18],0.0141 and 0.8 and 0.442
same,remaining NAD,[13],10 nM (inactive)
same,log fold change Tl+ flux,F380Y,0.00482 (inactive)
same,log fold change Tl+ flux,F380Y/beta1,-0.0255 (inactive)
same,log fold change Tl+ flux,F380Y/beta2Delta,-0.0689 (inactive)
